Counter-ions that a name gives are not always drawn. ± gives the uncertainty stated by the source.

The test deals with Candida albicans SNY425 biofilm. Put plainly: biofilm OD600 with compound plus antifungal (OD600 (absorbance)); higher = more biofilm remaining. Conditions: assay detail: sustained inhibition (compound + antifungal during 90-min adherence and 24-h growth).
For `CO[C@@H]1[C@H](OC(=O)/C=C/C=C/C=C/C=C/C(=O)O)CC[C@]2(CO2)[C@H]1[C@@]1(C)O[C@@H]1CC=C(C)C` [Fumagillin] + C[C@@H]1[C@H](O)[C@@H](C)/C=C/C=C/C=C/C=C/C=C/C=C/C=C/[C@H](O[C@@H]2O[C@H](C)[C@@H](O)[C@H](N)[C@@H]2O)C[C@@H]2O[C@](O)(C[C@@H](O)C[C@@H](O)[C@H](O)CC[C@@H](O)C[C@@H](O)CC(=O)O[C@H]1C)C[C@H](O)[C@H]2C(=O)O [amphotericin B] (first compound 12.5 µM), the “biofilm OD600” value is 0.185 ± 0.0052.
The figure for `C[C@]1(Cn2ccnn2)[C@H](C(=O)O)N2C(=O)C[C@H]2S1(=O)=O` [Tazobactam] + C[C@@H]1[C@H](O)[C@@H](C)/C=C/C=C/C=C/C=C/C=C/C=C/C=C/[C@H](O[C@@H]2O[C@H](C)[C@@H](O)[C@H](N)[C@@H]2O)C[C@@H]2O[C@](O)(C[C@@H](O)C[C@@H](O)[C@H](O)CC[C@@H](O)C[C@@H](O)CC(=O)O[C@H]1C)C[C@H](O)[C@H]2C(=O)O [amphotericin B] (first compound 12.5 µM) is 0.193 ± 0.0071; for `CC(C)(C)NC(=O)[C@@H]1CN(Cc2cccnc2)CCN1C[C@@H](O)C[C@@H](Cc1ccccc1)C(=O)N[C@H]1c2ccccc2C[C@H]1O` [indinavir] + OC(Cn1cncn1)(Cn1cncn1)c1ccc(F)cc1F [fluconazole] (first compound 12.5 µM) it is 0.17 ± 0.015; for `CC1(C)C[C@@H]1C(=O)N/C(=C\CCCCSC[C@H](N)C(=O)O)C(=O)O` [Cilastatin] + CC[C@H](C)C[C@H](C)CCCCCCCCC(=O)N[C@H]1C[C@@H](O)[C@@H](NCCN)NC(=O)[C@@H]2[C@@H](O)CCN2C(=O)[C@H]([C@H](O)CCN)NC(=O)[C@H]([C@H](O)[C@@H](O)c2ccc(O)cc2)NC(=O)[C@@H]2C[C@@H](O)CN2C(=O)[C@H]([C@@H](C)O)NC1=O [caspofungin] (first compound 12.5 µM) it is 0.199 ± 0.02.
Regarding `CC(C)CC(=O)N[C@H](C(=O)N[C@H](C(=O)N[C@@H](CC(C)C)[C@@H](O)CC(=O)N[C@@H](C)C(=O)N[C@@H](CC(C)C)[C@@H](O)CC(=O)O)C(C)C)C(C)C` [Pepstatin A] + OC(Cn1cncn1)(Cn1cncn1)c1ccc(F)cc1F [fluconazole] (first compound 12.5 µM), the “biofilm OD600” value was 0.144 ± 0.0099.
Consider `NCC1CCC(C(=O)N[C@@H](Cc2ccccc2)C(=O)Nc2ccc(CC(=O)O)cc2)CC1` (some centres undefined) + CC[C@H](C)C[C@H](C)CCCCCCCCC(=O)N[C@H]1C[C@@H](O)[C@@H](NCCN)NC(=O)[C@@H]2[C@@H](O)CCN2C(=O)[C@H]([C@H](O)CCN)NC(=O)[C@H]([C@H](O)[C@@H](O)c2ccc(O)cc2)NC(=O)[C@@H]2C[C@@H](O)CN2C(=O)[C@H]([C@@H](C)O)NC1=O [caspofungin] (first compound 12.5 µM), for which the “biofilm OD600” value was 0.191 ± 0.024.
`Nc1ccc(CC(CC(=O)O)C(=O)O)cc1` [4-Amino-D, L-benzylsuccinic acid] + OC(Cn1cncn1)(Cn1cncn1)c1ccc(F)cc1F [fluconazole] (first compound 12.5 µM): the “biofilm OD600” value is 0.12 ± 0.0067.
`NCCCC[C@H](N[C@@H](CCc1ccccc1)C(=O)O)C(=O)N1CCC[C@H]1C(=O)O` [Lisinopril] + OC(Cn1cncn1)(Cn1cncn1)c1ccc(F)cc1F [fluconazole] (first compound 12.5 µM): the “biofilm OD600” value is 0.118 ± 0.015.
Take `CCOC(=O)c1ccc(OC(=O)CCCCCNC(=N)N)cc1` [Gabexate mesylate] + OC(Cn1cncn1)(Cn1cncn1)c1ccc(F)cc1F [fluconazole] (first compound 12.5 µM): the “biofilm OD600” value was determined as 0.116 ± 0.0062.
With `O=C(NCCCCN1CCOCC1)c1cc2ccccc2o1` + C[C@@H]1[C@H](O)[C@@H](C)/C=C/C=C/C=C/C=C/C=C/C=C/C=C/[C@H](O[C@@H]2O[C@H](C)[C@@H](O)[C@H](N)[C@@H]2O)C[C@@H]2O[C@](O)(C[C@@H](O)C[C@@H](O)[C@H](O)CC[C@@H](O)C[C@@H](O)CC(=O)O[C@H]1C)C[C@H](O)[C@H]2C(=O)O [amphotericin B] (first compound 12.5 µM), the “biofilm OD600” value worked out at 0.216 ± 0.013.
Regarding `CCC(C)[C@H](NS(=O)(=O)c1cccc2ccccc12)C(=O)N[C@H](C=O)Cc1c[nH]c2ccccc12` (some centres undefined) + OC(Cn1cncn1)(Cn1cncn1)c1ccc(F)cc1F [fluconazole] (first compound 12.5 µM), the “biofilm OD600” value was 0.14 ± 0.0069.
On to `CC(C)(C)NC(=O)[C@@H]1C[C@@H]2CCCC[C@@H]2CN1C[C@@H](O)[C@H](Cc1ccccc1)NC(=O)[C@H](CC(N)=O)NC(=O)c1ccc2ccccc2n1` [saquinavir] + OC(Cn1cncn1)(Cn1cncn1)c1ccc(F)cc1F [fluconazole] (first compound 12.5 µM), for which the “biofilm OD600” value came out at 0.112 ± 0.009.
Under `CSCCC(C=O)NC(=O)C(CC(C)C)NC(=O)[C@H](CC(C)C)NC(C)=O` (some centres undefined) [Calpain Inhibitor II (ALLM)] + CC[C@H](C)C[C@H](C)CCCCCCCCC(=O)N[C@H]1C[C@@H](O)[C@@H](NCCN)NC(=O)[C@@H]2[C@@H](O)CCN2C(=O)[C@H]([C@H](O)CCN)NC(=O)[C@H]([C@H](O)[C@@H](O)c2ccc(O)cc2)NC(=O)[C@@H]2C[C@@H](O)CN2C(=O)[C@H]([C@@H](C)O)NC1=O [caspofungin] (first compound 12.5 µM) stands 0.178 ± 0.0059.
Regarding `CCOC(=O)c1ccc(OC(=O)CCCCCNC(=N)N)cc1` [Gabexate mesylate] + C[C@@H]1[C@H](O)[C@@H](C)/C=C/C=C/C=C/C=C/C=C/C=C/C=C/[C@H](O[C@@H]2O[C@H](C)[C@@H](O)[C@H](N)[C@@H]2O)C[C@@H]2O[C@](O)(C[C@@H](O)C[C@@H](O)[C@H](O)CC[C@@H](O)C[C@@H](O)CC(=O)O[C@H]1C)C[C@H](O)[C@H]2C(=O)O [amphotericin B] (first compound 12.5 µM), the “biofilm OD600” value was found to be 0.201 ± 0.0075.
`O=C(O[C@@H]1Cc2c(O)cc(O)cc2O[C@@H]1c1cc(O)c(O)c(O)c1)c1cc(O)c(O)c(O)c1` [Epigallocatechin gallate] + OC(Cn1cncn1)(Cn1cncn1)c1ccc(F)cc1F [fluconazole] (first compound 12.5 µM): the “biofilm OD600” value amounted to 0.164 ± 0.01.
For the molecule `NC(=O)c1cccc(-c2cccc(OC(=O)NC3CCCCC3)c2)c1` + CC[C@H](C)C[C@H](C)CCCCCCCCC(=O)N[C@H]1C[C@@H](O)[C@@H](NCCN)NC(=O)[C@@H]2[C@@H](O)CCN2C(=O)[C@H]([C@H](O)CCN)NC(=O)[C@H]([C@H](O)[C@@H](O)c2ccc(O)cc2)NC(=O)[C@@H]2C[C@@H](O)CN2C(=O)[C@H]([C@@H](C)O)NC1=O [caspofungin] (first compound 12.5 µM), the “biofilm OD600” value came to 0.171 ± 0.0069.
With `CC(C)CCNC(=O)[C@H](CC(C)C)NC(=O)[C@H]1O[C@@H]1C(=O)O` + OC(Cn1cncn1)(Cn1cncn1)c1ccc(F)cc1F [fluconazole] (first compound 12.5 µM), the “biofilm OD600” value came to 0.143 ± 0.008.
The figure for `N[C@H](C(=O)O)[C@@H]1CC(Cl)=NO1` [Acivicin] + OC(Cn1cncn1)(Cn1cncn1)c1ccc(F)cc1F [fluconazole] (first compound 4 µM) is 0.123 ± 0.0055.
Regarding `CC1(C)C[C@@H]1C(=O)N/C(=C\CCCCSC[C@H](N)C(=O)O)C(=O)O` [Cilastatin] + OC(Cn1cncn1)(Cn1cncn1)c1ccc(F)cc1F [fluconazole] (first compound 12.5 µM), the “biofilm OD600” value was 0.162 ± 0.012.
Take `NCCCC[C@H](N[C@@H](CCc1ccccc1)C(=O)O)C(=O)N1CCC[C@H]1C(=O)O` [Lisinopril] + CC[C@H](C)C[C@H](C)CCCCCCCCC(=O)N[C@H]1C[C@@H](O)[C@@H](NCCN)NC(=O)[C@@H]2[C@@H](O)CCN2C(=O)[C@H]([C@H](O)CCN)NC(=O)[C@H]([C@H](O)[C@@H](O)c2ccc(O)cc2)NC(=O)[C@@H]2C[C@@H](O)CN2C(=O)[C@H]([C@@H](C)O)NC1=O [caspofungin] (first compound 12.5 µM): the “biofilm OD600” value is 0.178 ± 0.023.
Consider `O=C(O[C@@H]1Cc2c(O)cc(O)cc2O[C@@H]1c1cc(O)c(O)c(O)c1)c1cc(O)c(O)c(O)c1` [Epigallocatechin gallate] + CC[C@H](C)C[C@H](C)CCCCCCCCC(=O)N[C@H]1C[C@@H](O)[C@@H](NCCN)NC(=O)[C@@H]2[C@@H](O)CCN2C(=O)[C@H]([C@H](O)CCN)NC(=O)[C@H]([C@H](O)[C@@H](O)c2ccc(O)cc2)NC(=O)[C@@H]2C[C@@H](O)CN2C(=O)[C@H]([C@@H](C)O)NC1=O [caspofungin] (first compound 12.5 µM), for which the “biofilm OD600” value worked out at 0.211 ± 0.01.
For `O=C(O)CNC(=O)C(CS)Cc1ccccc1` (racemic) [DL-Thiorphan] + OC(Cn1cncn1)(Cn1cncn1)c1ccc(F)cc1F [fluconazole] (first compound 12.5 µM), the “biofilm OD600” value amounted to 0.107 ± 0.0069.
As for `CC(C)C[C@H](NC(=O)[C@@H](O)[C@H](N)Cc1ccccc1)C(=O)O` [Bestatin·HCl] + C[C@@H]1[C@H](O)[C@@H](C)/C=C/C=C/C=C/C=C/C=C/C=C/C=C/[C@H](O[C@@H]2O[C@H](C)[C@@H](O)[C@H](N)[C@@H]2O)C[C@@H]2O[C@](O)(C[C@@H](O)C[C@@H](O)[C@H](O)CC[C@@H](O)C[C@@H](O)CC(=O)O[C@H]1C)C[C@H](O)[C@H]2C(=O)O [amphotericin B] (first compound 12.5 µM), the “biofilm OD600” value turned out to be 0.211 ± 0.0059.
In the case of `CC(C)C[C@H](NC(=O)N[C@H](C(=O)N[C@@H](CCC(N)=O)C(=O)N[C@@H](C)C=O)[C@@H]1CCNC(=N)N1)C(=O)O` [Elastatinal] + C[C@@H]1[C@H](O)[C@@H](C)/C=C/C=C/C=C/C=C/C=C/C=C/C=C/[C@H](O[C@@H]2O[C@H](C)[C@@H](O)[C@H](N)[C@@H]2O)C[C@@H]2O[C@](O)(C[C@@H](O)C[C@@H](O)[C@H](O)CC[C@@H](O)C[C@@H](O)CC(=O)O[C@H]1C)C[C@H](O)[C@H]2C(=O)O [amphotericin B] (first compound 12.5 µM), the “biofilm OD600” value came out at 0.21 ± 0.0065.
